NPYLR7 agonist = mosquito NPYLR7 agonism; HEK293T NPYLR7/Galpha15, GCaMP6s calcium fluorescence; activation, % at 10 µM; 270,000 tested, 0.15% active; AID 1259423; in the data active = activation above about 40%
hcGAS lum = blocks human cGAS activity | recombinant h-cGAS, ATP depletion, Kinase-Glo luminescence | AID 1259398 | 290,000 tested, 0.081% active | inhibition, % at 12.5 µM | Q8N884
mcGAS inh = mouse cGAS inhibition by luminescence; Q8C6L5; recombinant cGAS, Kinase-Glo ATP depletion luminescence; inhibition, % at 12.5 µM; 160,000 tested, 0.15% active; AID 1259399
Target sequence (Q8C6L5 whole entry, looked up): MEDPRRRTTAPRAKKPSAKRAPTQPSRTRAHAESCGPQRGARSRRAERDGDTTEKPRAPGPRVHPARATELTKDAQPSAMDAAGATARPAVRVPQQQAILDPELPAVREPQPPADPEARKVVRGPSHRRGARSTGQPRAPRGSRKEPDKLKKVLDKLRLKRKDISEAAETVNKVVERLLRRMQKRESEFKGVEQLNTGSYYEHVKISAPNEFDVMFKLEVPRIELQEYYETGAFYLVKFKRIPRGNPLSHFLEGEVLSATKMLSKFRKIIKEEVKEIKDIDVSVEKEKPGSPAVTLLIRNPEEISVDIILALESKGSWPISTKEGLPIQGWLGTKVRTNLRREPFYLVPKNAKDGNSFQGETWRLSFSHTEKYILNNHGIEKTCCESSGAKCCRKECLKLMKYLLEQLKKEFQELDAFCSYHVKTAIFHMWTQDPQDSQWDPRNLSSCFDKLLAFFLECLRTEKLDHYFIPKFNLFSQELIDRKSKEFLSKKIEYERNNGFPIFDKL
Each line names hits and unclear results; the compound was inactive in the other large screens; ! = not active in a repeat. Most compounds without a hit are left out; they make up all but 0.24% or so of the library. Rule as the data show it, unless noted: active = inhibition above about 40%; inactive = the rest.

Cc1cc(CC(C)NC(=O)Cc2c(C)nc3ccccn23)n[nH]1 (centres undefined)	none
COc1ccc2nc(C=Cc3cc(Br)c(O)c(OC)c3)sc2c1	NPYLR7 agonist 81 (no result: mcGAS inh)
CCc1nc(SCC(=O)N2CCCN(C(=O)C3CCCO3)CC2)n[nH]1 (centres undefined)	none
CC1C(=O)N(c2ccc(F)cc2F)CCN1C(=O)c1cccc(Br)c1 (centres undefined)	none
Cc1cccc(CSc2nnc(CNC(=O)c3ccc([N+](=O)[O-])cc3Cl)n2-c2ccc(Cl)cc2Cl)c1	none
COCCN(Cc1ccc(F)cc1Cl)c1cc(Cl)nc(N)n1	none (no result: mcGAS inh)
COCCN(Cc1ccco1)S(=O)(=O)Cc1cccc(C)c1	none (no result: mcGAS inh)
Cc1cccc(N2CCN(c3nc(-c4ccccc4F)nc4ccccc34)CC2C)c1 (centres undefined)	none
COc1ccc(-c2ccc(N)nc2)c(C)c1	none (no result: mcGAS inh)
C=CC(=O)N1CCN(c2nc3ccccc3nc2C(=O)OCC)CC1	none
CN(CCCc1cnn(C)c1)CC1(O)CNCCOC1 (centres undefined)	none (no result: NPYLR7 agonist)
CC(=NCCCn1ccnc1)c1c(-c2ccccc2)[nH]n(-c2nc3ccccc3s2)c1=O	none
COc1ccc2o/c(=N\NC(N)=S)c(-c3nc4ccccc4[nH]3)cc2c1	none (no result: mcGAS inh)
Cc1cc(C(=O)NC(c2ccccc2)c2ccccc2)n2nc(C(C)(C)C)cc2n1	mcGAS inh 59
CC(=O)Oc1c(/C=C(\C#N)C(N)=O)[nH]c2ccccc12	NPYLR7 agonist 51 (no result: mcGAS inh)
Cc1c(Cl)cccc1N=Nc1c(-c2ccccc2)[nH]n(-c2nc(-c3ccccc3)cs2)c1=O	hcGAS lum 53
OCCN(CCO)c1nc(N2CCCCC2)c2nc(N(CCO)CCO)nc(N3CCCCC3)c2n1	NPYLR7 agonist 75!
Cc1cccnc1C(NC(=O)C1CCN(C(=O)NCCc2ccccc2)CC1)c1cccs1 (centres undefined)	none
CCN1CCc2c(sc(NC(=O)C3=COCCO3)c2-c2nc3ccccc3s2)C1	NPYLR7 agonist 59.9 (no result: mcGAS inh)
COc1cc(C=C(C#N)S(=O)(=O)c2cc(Br)ccc2Br)cc(OC)c1	none (no result: mcGAS inh)
CC(C)(C)C1CCc2sc(C(=O)NN3C(=O)NC4(CCCCC4)C3=O)cc2C1 (centres undefined)	none (no result: mcGAS inh)
COc1cc(C=C(C#N)S(=O)(=O)c2ccc(F)cc2)cc(OC)c1OC	none (no result: mcGAS inh)
N#CC1C(=N)Oc2cc(N)ccc2C1c1ccc(Br)cc1 (centres undefined)	none
COc1cc(CSc2nnc(NC(=O)C3CCC3)s2)cc(OC)c1	mcGAS inh 83
O=C(O)c1cccnc1S(=O)(=O)C(F)(F)F	none (no result: mcGAS inh)
Nc1ccc(-c2nc3cc(N)cc(Cl)c3o2)cc1	NPYLR7 agonist 118.3
Cn1ncc2c(N3CCCCC3)nc(N(CCO)Cc3ccccc3)nc21	none
COCc1c(Br)c(C)nc(OCC(=O)N/N=C\c2cc(I)c(O)c([N+](=O)[O-])c2)c1C#N	mcGAS inh 83.0
OC(COCc1ccccc1)CN(CCN1CCOCC1)Cc1ccco1 (centres undefined)	none
COc1ccc(-c2n[nH]c(=S)n2N=Cc2ccc(OC)c(Br)c2)cc1	none
Cc1ccc(-c2c(C)oc(C)c2C(=O)N[C@@H]2C[C@H]3CC[C@@H]2C3)cc1	none
COc1ccc(/C=C2\SC(=S)N(c3ccc(C(=O)O)cc3)C2=O)cc1OC	none
CCOC(=O)N1CCC(NC(=O)c2sc3nc4c(c(C(F)(F)F)c3c2N)CC(C)CC4)CC1 (centres undefined)	NPYLR7 agonist 61.6
Cc1nc(-c2ccccc2)sc1C(=O)NCCCn1nc(-c2ccncc2)ccc1=O	none (no result: mcGAS inh)
O=C(O)c1cc(Br)c2ccccc2c1O	mcGAS inh 67.9
CC1C(=O)N(c2cccc(F)c2)CCN1C(=O)C1CCCC1 (centres undefined)	none
O=C(NCC(=O)N1CCC(c2nc3ccccc3s2)CC1)c1ccc(F)cc1F	none
COc1ccccc1-c1cc(C(=O)NCCCN2CCOCC2)n2nc(-c3ccc(Cl)cc3)cc2n1	mcGAS inh 42
COc1ccc(C(C)(C)NC(=O)CC2C(=O)NCCN2CC=C(C)C)cc1 (centres undefined)	none
O=C(/C=C/c1cccc([N+](=O)[O-])c1)n1cnc2ccccc21	mcGAS inh 42
COc1ccc(CCNC(=O)NCC(c2ccc3c(c2)CCN3C)N2CCCC2)cc1 (centres undefined)	none
CN1C(=S)N(CCCN2CCOCC2)C(=O)/C1=C/c1ccc(N(C)C)cc1	NPYLR7 agonist 60
Cc1ccc(N=Cc2nc(-c3ccccc3Br)oc2O)cc1	none (no result: mcGAS inh)
O=C1SC(Nc2ccc(Br)cc2)C(=O)N1CCN1C(=O)c2ccccc2C1=O (centres undefined)	none
COC(=O)C1=C(C)NC(=O)NC1c1ccccc1[N+](=O)[O-] (centres undefined)	none
O=c1c(-c2ccccc2)coc2cc(O)cc(O)c12	hcGAS lum 70 (no result: mcGAS inh)
COc1cccc(-c2noc3c2CN(CCCc2cccnc2)CC3)c1	none
CCNC(=O)O[C@H]1C(=O)N(C)C2(CCN(C(=O)C3CCCCC3)CC2)[C@@H]1C(=O)NC	none
COc1ccc2c(c1)C1(SCCN1C(=O)C1CCCC1)C(=O)N2Cc1ccc(F)c(F)c1 (centres undefined)	none
O=c1c(O)cc([C@H]2Oc3cc(O)cc(O)c3C[C@H]2O)cc2c([C@H]3Oc4cc(O)cc(O)c4C[C@H]3O)cc(O)c(O)c12	none (no result: mcGAS inh)
Cc1cc(=S)n2c([nH]c3ccccc32)c1C#N	hcGAS lum 40.5 (no result: mcGAS inh)
COc1ccc(S(=O)(=O)Oc2cccc(CN(C(=O)Nc3ccccc3OC)C3CC3)c2)cc1	mcGAS inh 42
COc1ccc(Cn2cnc3cnc(-c4cc(OC)c(OC)c(OC)c4)cc32)cc1OC	none
COCc1ncc(CN2CCNC(C(=O)NC3CC3)C2)cn1 (centres undefined)	none (no result: mcGAS inh)
COc1cc(/C=C2/SC(=S)N(CC(=O)O)C2=O)cc(Br)c1O	none
CCn1c(SCC(=O)Nc2cc(F)ccc2F)nc2c(-c3ccccc3)c[nH]c2c1=O	none
CNc1nn(CC(=O)Nc2ccccc2OC)c(N)c1-c1nc(-c2ccccc2C)no1	none (no result: NPYLR7 agonist)
COc1cc(/C=C2\C(=O)N(c3ccc(Cl)c(C(=O)O)c3)N=C2C)cc([N+](=O)[O-])c1O	none
N#CC1C(=N)Oc2cc(O)ccc2C1c1ccccc1I (centres undefined)	NPYLR7 agonist 82
CCC(C)(C)NC(=O)c1ccoc1	none (no result: mcGAS inh)
CC(C)n1ncc2cc3c(nc21)C(=O)OCC3	none
O=C(CNCc1ccccc1)N1CC(=O)N(c2cccc(Cl)c2)C1	NPYLR7 agonist 45.8
Fc1ccccc1-c1cnnc(NCCc2cccc(Cl)c2)n1	none (no result: mcGAS inh)
O=c1[nH]c(SCCO)nc2sc3c(c12)CCCC3	NPYLR7 agonist 40
COc1ccc(Nc2nnc(-c3cc4cc(Cl)ccc4oc3=O)s2)c(OC)c1	none
CCCCCCNS(=O)(=O)c1ccc(Br)s1	none (no result: mcGAS inh)
CC1(C)CC[C@]2(C)CC[C@]3(C)C(=CCC4[C@@]5(C)CC[C@H](O)C(C)(C)C5CC[C@]43C)C2C1 (some centres undefined)	none (no result: NPYLR7 agonist)

Assay outcomes deposited in PubChem BioAssay by Fisher Drug Discovery Resource Center.
